Sampled rows, rich in hits. Any-hit rate of the full collection: about 17%.
TDP1 cell CPT: growth inhibition of DT40 Tdp1-/-;hTDP1 cells with camptothecin (screen for TDP1 inhibitors). chicken DT40 Tdp1-/-;hTDP1 cells + 20 nM CPT, ATP luminescence, 48 h. Potency, µM (highest dose often 46.2 µM), without a hit: at the top dose activity change, negative = growth inhibition, most hits filed as inhibitors. 420,000 compounds, 12% hits. AID 686979; note: % is set by controls: 0 for no effect and ±100 for the full control effect; nearly all actives have a fitted effect of over 55% in size
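Chicken DT40 Tdp1-/- cells stably complemented with human TDP1 were seeded at 400 cells/well in medium containing 20 nM camptothecin, exposed to pin-transferred compounds, and grown at 37 °C for at least 48 hr. Viability was read as ATP luminescence.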
TDP1 block: inhibitors of human tyrosyl-DNA phosphodiesterase TDP1. Q9NUW8. recombinant TDP1, AlphaScreen DNA substrate cleavage. Potency, µM (titrated, usually from 130 µM), for the others: at the top dose activity change, negative = inhibition, usual class: inhibitors. 350,000 compounds, 0.28% hits; note: % is set by controls: 0 for no effect and ±100 for the full control effect; nearly all actives have a fitted effect of over 40% in size
Target sequence (Q9NUW8 whole entry, looked up): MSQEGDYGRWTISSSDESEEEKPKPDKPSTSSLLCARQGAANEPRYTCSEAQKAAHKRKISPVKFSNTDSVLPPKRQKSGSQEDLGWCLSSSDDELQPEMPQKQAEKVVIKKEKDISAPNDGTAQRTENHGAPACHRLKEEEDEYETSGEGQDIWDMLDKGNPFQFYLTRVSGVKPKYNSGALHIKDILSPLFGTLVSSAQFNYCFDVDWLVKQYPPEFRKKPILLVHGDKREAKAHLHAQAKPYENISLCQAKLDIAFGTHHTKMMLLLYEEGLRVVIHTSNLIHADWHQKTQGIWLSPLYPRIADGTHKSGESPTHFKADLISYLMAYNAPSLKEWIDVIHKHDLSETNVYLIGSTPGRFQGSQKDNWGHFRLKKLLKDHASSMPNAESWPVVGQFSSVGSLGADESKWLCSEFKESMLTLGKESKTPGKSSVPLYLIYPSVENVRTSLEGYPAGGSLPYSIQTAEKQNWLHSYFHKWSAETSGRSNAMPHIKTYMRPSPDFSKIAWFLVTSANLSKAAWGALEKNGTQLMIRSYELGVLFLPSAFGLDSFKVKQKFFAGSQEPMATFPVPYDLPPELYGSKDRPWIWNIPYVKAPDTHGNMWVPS
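AlphaScreen read-out: signal falls as enzyme removes the 3' tyrosine-FITC from a 5'-biotinylated DNA oligo (15 nM, 5 min, RT). Enzyme was E. coli-made recombinant Tdp1 at 1 nM, exposed to compound for 15 min beforehand; beads 10 ug/ml, 10 min.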
ClpP mod: qHTS Assay for Activators of ClpP; Potency, µM (highest dose often 57.5 µM), for the others: at the top dose activity change, negative = active; 340,000 compounds, 1.9% hits; purified B. subtilis ClpP, FRET peptide cleavage, 20 min; ATP-dependent Clp protease proteolytic subunit (Bacillus subtilis (strain 168)), P80244; active = well fitted falling curve with a large enough effect; inconclusive = small, poorly fitted or top-dose-only effect; inactive = no such curve, though single readings can be large or run the other way; note: the source files actives as falling curves though it sought activators and does not explain the sign; nearly all actives have a fitted effect of over 65% in size
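Purified B. subtilis ClpP, 10 microg/mL final in Tris/HCl pH8 with KCl, BSA, glycerol and Tween-20, cleaved an Abz/nitrotyrosine-quenched decapeptide. Fluorescence (ex 320, em 430) was read at 0 and 20 min at room temperature. Delta was normalized to 5.8 microM ADEP and DMSO/no-enzyme controls.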
DT40 TDP1 no CPT: qHTS for Inhibitors of human tyrosyl-DNA phosphodiesterase 1 (TDP1): qHTS in cells in absence of CPT. Potency, µM (doses to about 46.2 µM), without a hit: at the top dose activity change, negative = growth inhibition, most hits filed as inhibitors. DT40 Tdp1-/- hTDP1 cells, no CPT, ATP luminescence, 48 h. 420,000 compounds, 15% hits; note: % is set by controls: 0 for no effect and ±100 for the full control effect; nearly all actives have a fitted effect of over 55% in size
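Camptothecin absent (DMSO only). Human TDP1-complemented DT40 knockout cells, 400 cells/well, 37 °C for minimum 48 hr; ATP measured via CellTiter-Glo, 30 min dark incubation, luminescence.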
* = called active by the depositor; [ ] = dose if it differs, or a comment. Unless noted, calls come from the whole dose curve; as a rule, active = well fitted curve in the direction sought with a large enough effect; inconclusive = small, poorly fitted or top-dose-only effect, or another doubt; inactive = no such curve, though single readings can be large; an effect the other way counts as inactive or inconclusive. Potency is the fitted concentration of half-maximal effect.

What do the screens show for `O=S(=O)(c1ccccc1Br)N(Cc1ccccc1)CC(O)COCc1ccccc1` (stereo not given)?
TDP1 cell CPT: 23µM*; TDP1 block: -6%[56.1 µM]; ClpP mod: 0%; DT40 TDP1 no CPT: inconclusive

Results for CCOC(=O)c1c(NC(=O)CSc2nc3nc(C)cc(C)n3n2)sc(CC)c1C ?
TDP1 cell CPT: 12µM*; TDP1 block: 5%; DT40 TDP1 no CPT: inconclusive

How did Cc1ccc2nc(-c3ccccc3)cc(C(=O)N3CCN(S(=O)(=O)c4c(C)noc4C)CC3)c2c1 do in these assays?
TDP1 cell CPT: inconclusive; TDP1 block: 0%; ClpP mod: inconclusive; DT40 TDP1 no CPT: 23µM*

Results for O=C1NC(=O)C(=Cc2ccccc2[N+](=O)[O-])S1 ?
TDP1 cell CPT: inconclusive; DT40 TDP1 no CPT: 21µM*

Results for O=C(Nc1ccc(N2CCOCC2)c(S(=O)(=O)Nc2ccccc2Cl)c1)c1ccccc1 ?
TDP1 cell CPT: inconclusive; TDP1 block: 0%; ClpP mod: 0%; DT40 TDP1 no CPT: inconclusive

Results for COc1ccc(-c2csc(NC(=S)NC(=O)/C=C/c3ccco3)n2)cc1OC ?
TDP1 cell CPT: 4.6µM*; TDP1 block: -10%; ClpP mod: -2%; DT40 TDP1 no CPT: 4.6µM*

How did Cc1ccc(C(OCCN(C)C)c2cccc(C(F)(F)F)c2)cc1 (stereo not given) do in these assays?
TDP1 cell CPT: 23µM*; TDP1 block: 2%; ClpP mod: 0%; DT40 TDP1 no CPT: 23µM*

Results for CC(C)C1OC(c2cccc(NC(=O)c3cccs3)c2)OCC1(C)C (stereo not given) ?
TDP1 cell CPT: inconclusive; TDP1 block: -1%; ClpP mod: -2%; DT40 TDP1 no CPT: 23µM*

Results for COC(=O)Cc1nnc(SCC(=O)Nc2ccccc2)c2ccccc12 ?
TDP1 cell CPT: 18µM*; TDP1 block: 2%; ClpP mod: 4%; DT40 TDP1 no CPT: 23µM*

What do the screens show for `CS(=O)(=O)N1CCC(C(=O)Nc2cc(Cl)c(Cl)cc2Cl)CC1`?
TDP1 cell CPT: 31%; DT40 TDP1 no CPT: -20%

How did CCN(CC)CCOC(=O)c1ccc(NC(=O)c2cc3cc(OC)ccc3oc2=O)cc1 do in these assays?
TDP1 cell CPT: 0.041µM*; TDP1 block: 1%; ClpP mod: -9%; DT40 TDP1 no CPT: 0.0058µM*

How did Cc1ccccc1NC(=O)c1ccccc1NC(=O)c1ccccc1F do in these assays?
TDP1 cell CPT: inconclusive; TDP1 block: -4%[12.3 µM]; ClpP mod: 21%; DT40 TDP1 no CPT: inconclusive

Results for Cc1ccc(-n2c(SCc3ccccc3C)nc3[nH]ncc3c2=O)cc1C ?
TDP1 cell CPT: inconclusive; TDP1 block: 8%; ClpP mod: -4%; DT40 TDP1 no CPT: inconclusive

How did O=c1c2ccccc2nc2ccc(NCc3ccco3)nn12 do in these assays?
TDP1 cell CPT: inconclusive; TDP1 block: 50µM*; ClpP mod: -25%; DT40 TDP1 no CPT: inconclusive

Results for COc1ccccc1/C=C/c1nc(C#N)c(N2CCN(c3ccccc3)CC2)o1 ?
TDP1 cell CPT: inconclusive; TDP1 block: 5%; ClpP mod: 5%; DT40 TDP1 no CPT: inconclusive

What do the screens show for `COCCNC(=O)c1ccc(CS(=O)(=O)c2ccc(OC)cc2)o1`?
TDP1 cell CPT: -13%; TDP1 block: 0%; ClpP mod: 0%; DT40 TDP1 no CPT: -11%

How did COc1ccccc1N(CC(=O)N1CCCC1)S(=O)(=O)c1ccc(C)cc1 do in these assays?
TDP1 cell CPT: -2%; TDP1 block: 0%; DT40 TDP1 no CPT: -23%

What do the screens show for `Cn1cc(S(=O)(=O)N2CCCC2)cc1C(=O)N1CCN(c2cccc(Cl)c2)CC1`?
TDP1 cell CPT: inconclusive; TDP1 block: -4%; ClpP mod: 0%; DT40 TDP1 no CPT: inconclusive

Results for Nc1ncnc(Nc2ccc(F)c(Cl)c2)n1 ?
TDP1 cell CPT: 3%; ClpP mod: -1%; DT40 TDP1 no CPT: 4%

How did O=C(Nc1cc(-c2ccccc2)sc1C(=O)O)c1cccc(F)c1 do in these assays?
TDP1 cell CPT: inconclusive; TDP1 block: -3%; ClpP mod: -7%; DT40 TDP1 no CPT: 15µM*

Results for COCCn1c(SCC(=O)Nc2cccnc2Cl)nc2cc(Cl)ccc2c1=O ?
TDP1 cell CPT: 6%; TDP1 block: -1%[56.1 µM]; ClpP mod: -2%; DT40 TDP1 no CPT: -21%

How did COc1ccc(/C=C/C(=O)Nc2c(C(=O)O)[nH]c3ccccc23)cc1OC do in these assays?
TDP1 cell CPT: 21µM*; TDP1 block: 4%; ClpP mod: 2%; DT40 TDP1 no CPT: inconclusive

What do the screens show for `Cc1[nH]c2ccccc2c1C(c1c(C)[nH]c2ccccc12)c1c(C)[nH]c2ccccc12`?
TDP1 cell CPT: inconclusive; ClpP mod: 0%; DT40 TDP1 no CPT: inconclusive

How did Cc1ccc2c(=O)c(C(=O)c3ccc(Cl)cc3)cn(CC(=O)Nc3ccc4c(c3)OCCO4)c2n1 do in these assays?
TDP1 cell CPT: inconclusive; TDP1 block: 2%; ClpP mod: 1%; DT40 TDP1 no CPT: inconclusive

Results for CCC(C)(C)n1nnnc1CN1CCC(NC(=O)c2ccc(Br)cc2)CC1 ?
TDP1 cell CPT: inconclusive; TDP1 block: 2%; ClpP mod: -1%; DT40 TDP1 no CPT: 21µM*

How did COc1cc(OC)c(NC(=O)Cn2c(=O)nc(-c3ccccc3)c3ccccc32)cc1Cl do in these assays?
TDP1 cell CPT: -6%; TDP1 block: -6%; ClpP mod: 0%; DT40 TDP1 no CPT: 13%

What do the screens show for `CN(C)CCCn1c(N)c(S(=O)(=O)c2ccccc2)c2nc3ccccc3nc21`?
TDP1 cell CPT: 18µM*; TDP1 block: 4%; DT40 TDP1 no CPT: inconclusive

What do the screens show for `COc1cc2c(=O)[nH]c3cc([N+](=O)[O-])ccc3c2cc1[N+](=O)[O-]`?
TDP1 cell CPT: 8.2µM*; ClpP mod: 1%; DT40 TDP1 no CPT: 6.5µM*

How did O=C(CC1CCCCC1)NCc1ccccc1Cl do in these assays?
TDP1 cell CPT: -8%; TDP1 block: 4%; DT40 TDP1 no CPT: -23%

How did CCOC(=O)C1(CCCc2ccccc2)CCN(C(=O)c2n[nH]c(CC)c2C)CC1 do in these assays?
TDP1 cell CPT: 23µM*; ClpP mod: -3%; DT40 TDP1 no CPT: 13µM*

Results for O=C(CNC(c1ccccc1)c1ccccc1)Nc1cc([N+](=O)[O-])ccc1Cl ?
TDP1 cell CPT: 21µM*; TDP1 block: 2%; ClpP mod: 1%; DT40 TDP1 no CPT: 16µM*
